This is a sample that favours compounds with a hit; in the whole collection about 2.4% have one here.
M1 ag = human M1 muscarinic receptor agonists, primary screen, Fluo-8 calcium fluorescence, CHO-K1 cells, HTS; CHO-K1 hM1, agonist mode; 0% DMSO, 100% acetylcholine EC100; hit rate 0.33% among 360,000; activation, % at 3 µM; Muscarinic acetylcholine receptor M1 (Homo sapiens), P11229;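 active = activation above the run's mean compound activation plus 3 SD, cut at about 16% in these data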;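 note: peak over basal fluorescence ratio within a 140 s kinetic read after compound addition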
Target sequence (P11229 whole entry, looked up): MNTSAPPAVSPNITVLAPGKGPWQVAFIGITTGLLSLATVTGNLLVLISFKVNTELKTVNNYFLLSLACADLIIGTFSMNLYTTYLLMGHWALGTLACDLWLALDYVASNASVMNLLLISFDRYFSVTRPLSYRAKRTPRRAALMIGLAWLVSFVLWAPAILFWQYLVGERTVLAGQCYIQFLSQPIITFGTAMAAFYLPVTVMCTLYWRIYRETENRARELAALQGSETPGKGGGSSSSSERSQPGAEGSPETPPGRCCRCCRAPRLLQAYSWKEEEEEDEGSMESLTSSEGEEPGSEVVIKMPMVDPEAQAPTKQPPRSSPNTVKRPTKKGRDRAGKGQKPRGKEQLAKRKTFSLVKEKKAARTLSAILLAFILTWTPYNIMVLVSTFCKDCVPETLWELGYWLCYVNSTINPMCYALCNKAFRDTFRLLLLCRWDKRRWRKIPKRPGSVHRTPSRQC
M1 PAM = human M1 muscarinic receptor positive allosteric modulators, primary screen, CHO-K1 cells, Fluo-8 calcium fluorescence, 1536-well. Muscarinic acetylcholine receptor M1 (Homo sapiens), P11229. CHO-K1 hM1, ACh EC20; 0% = ACh EC20, 100% = maximal ACh. activation, % at 3 µM. hit rate 0.088% among 360,000. AID 588819, 2011; in the data active = activation above about 19%, passing the limit was not always enough
CHO-K1 Ca PAM = nonselective calcium activators in parental CHO-K1 cells, primary screen, counter-screen for M1 PAM project, cell-based, Fluo-8 calcium fluorescence, full deck, 1536-well; ATP EC20; 0% at ATP EC20, 100% at ATP max; activation, % at 3 µM; hit rate 0.02% among 360,000;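 active = activation above the run cutoff, the mean activation of all test compounds plus 3 SD, cut at about 40% in these data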;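 note: peak over basal fluorescence ratio in a 140 s read after ATP addition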
CHO-K1 Ca ag = counter-screen for M1 agonists: effect in parental CHO-K1 cells; activation, % at 3 µM; Fluo-8 calcium fluorescence; scaled to maximal ATP response, vehicle zero; hit rate 0.48% among 360,000; in the data active = activation above about 15%;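 note: untransfected CHO-K1 host cells lacking M1 receptor as counterscreen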
CHRM1 antagonist = human M1 muscarinic receptor antagonists, primary screen, CHO-K1 cells, Fluo-8 calcium fluorescence, 1536-well | hit rate 1.3% among 360,000 | CHO-K1 hM1, ACh EC80 antagonist | inhibition, % at 3 µM | Muscarinic acetylcholine receptor M1 (Homo sapiens), P11229;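 active = percent inhibition above its own plate's cutoff, namely the mean of that plate's compound wells plus 3 SD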;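 note: peak over basal fluorescence ratio during 140 s after agonist addition; 0% = ACh EC80 plus DMSO and 100% = DMSO alone without agonist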
CHO-K1 Ca antag = nonselective inhibitor or artifact in parental CHO-K1 cells. ATP-induced calcium, Fluo-8 fluorescence. inhibition, % at 3 µM. hit rate 0.6% among 360,000;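 active = inhibition above a per-plate cutoff, the plate's mean sample inhibition plus 3 SD, cut at about 24% in these data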;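 note: 0% = DMSO plus EC80 ATP and 100% = DMSO alone without ATP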
* = called active by the depositor; · = no result shown.

SMILES	M1 ag	M1 PAM	CHO-K1 Ca PAM	CHO-K1 Ca ag	CHRM1 antagonist	CHO-K1 Ca antag
Cc1cccc(C(=O)NC(=S)NNC(=O)c2ccccc2Cl)c1	91*	-25	-4	71*	27	3
CCOC(=O)C1CCCN(CCC(=O)Nc2ccc(Br)c(C)c2)C1 (stereo not given)	24*	-7	12	1	-1	-4
CC(C)NC(=S)NC(=O)c1ccc(Cl)cc1Cl	-10	0	17	1	-14	-14
COC(=O)c1ccc(NC(=O)c2ccc3nccnc3c2)cc1	2	7	24	7	-8	-11
N#CC(C(=O)c1ccccc1)=C1SCCS1	-6	12	12	1	-16	-11
CC(=O)Oc1ccc2c(C)cc(=O)[nH]c2c1	1	6	-8	-1	-2	26*
Cc1ccc(Cc2c(-c3ccc(Cl)cc3)nc3c(C)cc(Br)cn23)cc1	-5	-7	-7	0	-16	-5
CN(C)C(CNC(=O)CCS(=O)(=O)c1ccccc1)c1ccccc1 (stereo not given)	-9	7	17	1	-7	-16
CCN(CC)CC#CCOC(c1ccccc1)c1ccccc1	-5	-23	24	1	94*	-15
CC[n+]1ccccc1/C=C/c1ccc(N(C)C)cc1	-6	7	19	3	-6	3
Cc1ccc(NCC(=O)Nc2cccc(S(=O)(=O)N(C)C)c2)cc1S(=O)(=O)N1CCCCCC1	-1	-7	-4	6	23	19
Cc1ccc(N(C)S(=O)(=O)c2cccc(C(=O)OCC(=O)c3c(N)n(C)c(=O)n(C)c3=O)c2)cc1	6	-16	-24	8	33*	2
O=S(=O)(c1ccccc1F)N1CCN(c2nc(-c3cccnc3)nc3ccccc23)CC1	-2	-9	7	6	27	6
COc1ccc(NS(=O)(=O)c2ccc3c(c2)N(C(C)=O)CCS3)cc1	4	-8	-16	17*	5	23
C[C@@H]1CN([C@H](C)CO)C(=O)CCCn2cc(nn2)CO[C@H]1CN(C)C(=O)Nc1ccc(-c2cccs2)cc1	-8	1	-4	0	-8	-6
Cc1cc(C)c(C(=O)CSc2n[nH]c(-c3ccncc3)n2)c(C)c1	-3	-6	1	18*	7	8
Cc1cc(C)n(C(C)CC(=O)N2CCc3ccccc32)n1 (stereo not given)	-5	-16	9	1	33*	-4
CNC(=O)c1cn2c3c(ccc(Cl)c3c1=O)OC(C)C2 (stereo not given)	-4	0	-7	2	-9	-10
COc1cc2[nH]c(=O)n(CCCC(=O)N3CC=C(c4ccccc4)CC3)c(=O)c2cc1OC	-4	-8	-2	0	32*	2
CC(C)Cn1c(C23CC4CC(CC(C4)C2)C3)n[nH]c1=S	-9	-25	-4	0	20	-8
Cc1ccc(C2=CC(=O)CC(C)(C)C2)cc1	-8	14	16	0	-14	-22
CC(C)(C)c1ccc(C(=O)NC(=S)NCc2cccnc2)cc1	-8	-16	3	3	8	-5
O=C(COc1ccccc1)NC(=S)Nc1cccc2cc(O)ccc12	19*	10	10	11	-4	4
Cc1noc(C)c1COc1ccc(C(=O)Nc2cccnc2)cc1	-8	-26	2	1	71*	-11
CCc1ccc(NC(=O)c2c(Cl)nc(C)c(Cl)c2C)cc1	-8	-4	27	0	2	-12
SMILES	M1 ag	M1 PAM	CHO-K1 Ca PAM	CHO-K1 Ca ag	CHRM1 antagonist	CHO-K1 Ca antag
COC(=O)c1ccc(C(=O)OC)c(NC(=O)COC(=O)C23CC4CC(CC(O)(C4)C2)C3)c1	-4	-4	-6	1	-7	33*
CCCN(CCC)CCOc1cc(C)ccc1C(C)C	-14	-27	19	1	34	-5
CC1CCC(C(C)C)C(OC(=O)COC(=O)c2cccn2C)C1 (stereo not given)	-5	2	14	0	-3	-8
C=CCN(c1ccccc1OC)S(=O)(=O)c1cccc(C(=O)NCC(c2ccc(OC)cc2)N2CCCC2)c1 (stereo not given)	-9	-24	-2	1	34*	-13
COCCn1c(SCc2ccc(C(=O)OC)o2)nc2ccccc2c1=O	-10	-2	-7	2	-4	-2
N#C/C(=N\Nc1ccccc1)C(N)=S	6	16	3	6	-12	18
CCN(CC(=O)Nc1c(F)cccc1F)C(=O)c1cc([N+](=O)[O-])ccc1N1CCCCC1	-5	7	12	0	-6	-8
CCOC(=O)c1ccc(NC(=O)CSc2nc3cccnc3n2C)cc1	0	-8	-8	1	19	34*
CCCCn1c(CCC(=O)O)nc2cc(S(=O)(=O)N3CCCC3)ccc21	-1	8	11	0	-7	-15
Cc1ccc(OCCCCn2ccnc2)c([N+](=O)[O-])c1	-12	-4	6	2	2	1
Cc1ccc(NC(=O)COc2ccccc2C(N)=O)cc1S(=O)(=O)N1CCCCCC1	0	-15	-22	15	33*	27*
CCC(C(=O)Oc1c(C(C)C)cccc1C(C)C)c1ccccc1 (stereo not given)	-7	7	-12	0	0	2
Cc1ncc(C[n+]2csc(CCOC(=O)C34CC5CC(CC(C5)C3)C4)c2C)c(N)n1	-15	-18	-4	0	9	3
Cc1onc(-c2ccccc2)c1C(O)c1ccc(F)cc1 (stereo not given)	-6	-23	-11	7	42*	33*
COc1ccc(C2CC(=O)c3c(O)cc(O)cc3O2)cc1O (stereo not given)	-2	-18	-13	1	28*	14
C=CCN(CC(O)c1cccc([N+](=O)[O-])c1)C(C)CCc1ccccc1 (stereo not given)	-7	-24	4	0	39*	-4
O=C(NC1CCN(Cc2ccccc2)CC1)C1COc2ccccc2O1 (stereo not given)	-7	-22	-5	0	83*	3
CCOC(=O)C1CCCN(C(=O)c2ccco2)C1 (stereo not given)	52*	-27	14	1	15	-10
Cc1ccc(C(=O)N2CCN(S(=O)(=O)c3ccccc3)CC2)cc1	-6	-9	-5	-1	31*	7
OCC1(Cc2ccccc2)CCN(CCCC2CCCC2)CC1	-5	-21	4	5	34*	-5
O=C(Nc1c(F)cc(F)cc1Br)c1cc(-c2ccccc2)on1	-4	-2	3	0	4	0
CC1CN(C(=O)COC(=O)/C=C/c2ccc(C(F)(F)F)cc2)CC(C)O1 (stereo not given)	-2	6	23	3	-9	-5

Source: PubChem (The Scripps Research Institute Molecular Screening Center)
